Experiment [1] in a line: Nuclear factor erythroid 2-related factor 2/antioxidant responsive element (Nrf2/ARE) small molecule agonists: qHTS cell viability counter screen in human keratinocytes (AID 1919968; active = well fitted curve in the direction sought with a large enough effect in the repeat runs; an effect the other way counts as inactive or inconclusive; also: nearly all actives have a fitted effect of over 55% in size; also: potency is read from the fitted curve at half-maximal effect). Put shortly:
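Cells of the KeratinoSens line were plated at 1,500 per well and left for 5 h before compound transfer from DMSO stocks. After a 23 h incubation (37 C, 5% CO2), CellTiter-Fluor was added. Signal was taken as fluorescence intensity 1 h later.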
Background: Quantitative high-throughput screening tests each substance at several concentrations.

A short description of experiment [2]: Nuclear factor erythroid 2-related factor 2/antioxidant responsive element (Nrf2/ARE) small molecule agonists: luciferase reporter gene qHTS assay in human keratinocytes (AID 1919969). Also: nearly all actives have a fitted effect of over 35% in size. Also: potency is read from the fitted curve at half-maximal effect. A general note: A reporter such as luciferase makes a cellular process visible.
Experiment [3] has as its target Gonadotropin-releasing hormone receptor (Homo sapiens) (UniProt P30968). Description: Human gonadotropin-releasing hormone receptor (GnRHR) small molecule agonists, calcium flux assay in GnRHR-HEK293 cells (AID 1920063). Also: nearly all actives have a fitted effect of over 35% in size. In outline:
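Compounds dissolved in DMSO are pin-transferred onto dye-loaded GnRHR-HEK293 cells, which were seeded 18 h before at 37 C/5% CO2. Calcium signal is read as fluorescence intensity at 1 s intervals for 3 min.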
On the technique in general: Calcium flux is commonly read through the fluorescence of an indicator in the cells.

Experiment [4] addresses KiSS-1 receptor (Homo sapiens) (UniProt Q969F8). Put plainly: Human kisspeptin (KISS1R) small molecule agonists, calcium flux assay in KISS1R-HEK293 cells (AID 1920064; active = well fitted curve in the direction sought with a large enough effect in the repeat runs; an effect the other way counts as inactive or inconclusive). Put shortly:
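Cell line: HEK293, stable human KISS1R. Dye loading 1 h at 37 C after 18 h culture. Read: kinetic fluorescence, 480/540 nm, 3 min at 1 s intervals.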

Experiment [5] in a line: G protein-coupled receptor (GPCR) small molecule agonists, calcium flux assay: HEK293 wild type cell line counter screen (AID 1920065). Put shortly: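 Tox21 10K compounds, 15 concentrations each in triplicate, pin-transferred in DMSO onto dye-loaded cells; kinetic read at 480/540 nm for 3 min, 1 s intervals.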
For experiment [6], the target named is 5-hydroxytryptamine receptor 2A (Homo sapiens) (UniProt P28223). Put plainly: 5-hydroxytryptamine receptor 2A (HTR2A) small molecule antagonists, cell-based qHTS assay (AID 1963586). Also: nearly all actives have a fitted effect of over 45% in size. In outline: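 CHO cells stably expressing human HTR2A were plated for 18 h at 37 C, then loaded with calcium dye for 1 h. Compounds were preincubated 5 min at room temperature before DOI (4 nM solution) was added. Kinetic fluorescence was read for 3 min.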

For experiment [7] the target is unchanged. Put plainly: 5-hydroxytryptamine receptor 2A (HTR2A) small molecule agonists, cell-based qHTS assay (AID 1963587). Also: nearly all actives have a fitted effect of over 30% in size. In outline: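 Kinetic calcium-flux fluorescence (2 min, 1 sec intervals) after compound addition in agonist mode. HTR2A-CHO cells were cultured 18 h, then dye-loaded 1 h at 37 C.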
Experiment [8] addresses Muscarinic acetylcholine receptor M1 (Homo sapiens) (UniProt P11229). Description: Cholinergic receptor muscarinic 1 (CHRM1) small molecule antagonists, cell-based qHTS assay (AID 1963588). Also: nearly all actives have a fitted effect of over 40% in size. Put shortly:
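Compounds were tested at 15 concentrations in three independent runs. Dye-loaded CHRM1-CHO cells were exposed 5 min at room temperature before stimulation by acetylcholine added at 50nM. Intracellular calcium was read kinetically on FDSS for 3 min.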

The target is the same in experiment [9]. Put plainly: Cholinergic receptor muscarinic 1 (CHRM1) small molecule agonists, cell-based qHTS assay (AID 1963589). Also: nearly all actives have a fitted effect of over 35% in size. Also: potency is read from the fitted curve at half-maximal effect. Put shortly: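 Homogeneous fluorescence calcium flux, agonist mode. Human M1-expressing CHO cells; compound dosed at 15 concentrations, three independent runs; signal sampled every 1 sec.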
Experiment [10] is described as follows: cAMP Responsive Elements (CRE) small molecule agonists, cell-based qHTS assay (AID 1963590). In outline: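 HEK 293T cells stably bearing CRE-bla were plated at 2,000 cells per well and rested 18 h. Compounds, positive controls or DMSO were added for 3 h at 37 C. LiveBLAzer B/G substrate was then loaded for 2 h at room temperature.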
Experiment [11] has as its target Beta-2 adrenergic receptor (Homo sapiens) (UniProt P07550). Put plainly: Adrenergic beta2 receptor (ADRB2) small molecule antagonists, cell-based qHTS assay (AID 1963592). Also: nearly all actives have a fitted effect of over 50% in size. Also: potency is read from the fitted curve at half-maximal effect. In outline:
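Assay format: CHO-ADRB2 cells, 18-20hr seeding at 37C/5% CO2, then compound plus 1nM isoproterenol agonist mix for 0.5hr RT. Homogeneous time-resolved fluorescence cAMP detection after 1hr, expressed as 665/615 nm ratio.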

Experiment [12] addresses D(2) dopamine receptor (Homo sapiens) (UniProt P14416). Description: Dopamine D2 receptor (DRD2) small molecule agonists, cell-based qHTS assay (AID 1963594). Also: nearly all actives have a fitted effect of over 35% in size. In outline: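 cAMP accumulation in DRD2-HEK293 cells measured by HTRF after 1 h detection; compounds added 10 min before NKH477 (200nM […]) forskolin-analogue stimulation, 30 min at room temperature, with Ro20-1724 present at 0.1 mM final.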

Experiment [13] shares this target. Description: Dopamine D2 receptor (DRD2) small molecule antagonists, cell-based qHTS assay (AID 1963595; active = well fitted inhibition curve with a large enough effect in the signal ratio in the repeat runs, with a control signal flat; the % refers to the signal ratio). In outline: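 Readout: HTRF cAMP, cAMP-d2 competing with cellular cAMP for anti-cAMP cryptate, read after 1 h. Cells: DRD2-HEK293. Conditions: 0.1 mM Ro20-1724, 12 nM quinpirole, 200 nM NKH477, 30 min RT.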
A short description of experiment [14]: p53 small molecule agonists, cell-based qHTS assay with rat liver microsomes (AID 1963578). In outline: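 p53RE-bla cells were exposed to compounds together with rat liver microsomes (0.5 mg/mL final) and NADPH (0.5 mg/mL final) for 16 h at 37 C, then read by LiveBLAzer beta-lactamase fluorescence after 2 h at room temperature.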
Experiment [15] can be described thus: p53 small molecule agonists, cell-based qHTS assay with rat liver microsomes: qHTS cell viability counter screen (AID 1963580). Also: nearly all actives have a fitted effect of over 45% in size. Also: potency is read from the fitted curve at half-maximal effect. Put shortly: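 Cytotoxicity counter screen: intracellular ATP read by CellTiter-Glo luminescence in the p53 reporter wells. HCT-116 p53RE-bla cells were treated for 16 h at 37 C alongside rat liver microsomes and NADPH, each 0.5 mg/mL final.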

Experiment [16] can be described thus: p53 small molecule agonists, cell-based qHTS assay: qHTS cell viability counter screen (AID 1963581). Also: nearly all actives have a fitted effect of over 45% in size. Also: potency is read from the fitted curve at half-maximal effect. Put shortly: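 ATP content measured by luminescence in HCT-116 p53RE-bla cells treated 16 h at 37 C, same wells as the reporter screen.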
Experiment [17] in a line: cAMP Responsive Elements (CRE) small molecule antagonists, cell-based qHTS assay (AID 1963591; active = well fitted inhibition curve with a large enough effect in the signal ratio in the repeat runs, not every such curve was filed as active; the % refers to the signal ratio). In outline:
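First, CRE-bla HEK293T cells settled 18 h at 37 C. Next, compound and 0.25 uM final NKH477 were applied for 3 h. Last, LiveBLAzer B/G substrate was loaded for 2 h at room temperature.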

In experiment [18] the target is Beta-2 adrenergic receptor (Homo sapiens) (UniProt P07550). Description: Adrenergic beta2 receptor (ADRB2) small molecule agonists, cell-based qHTS assay (AID 1963593).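 Also: CHO cells stably overexpressing human ADRB2.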 Put shortly:
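CHO cells stably over-expressing ADRB2 were plated overnight at 37C, then dosed with compounds plus a stimulation mix containing 100uM IBMX and 25uM Ro-20-1724 for 0.5hr at room temperature. cAMP was measured by HTRF competition, 1hr.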

The nature of experiment [19]: p53 small molecule agonists, cell-based qHTS assay (AID 1963582; active = well fitted activation curve with a large enough effect in the signal ratio in the repeat runs, not every such curve was filed as active; the % refers to the signal ratio). Put shortly: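 16 h compound exposure (37 C) of p53 response element–bla cells, preceded by 5 h recovery at 37 C/5% CO2; read-out via LiveBLAzer B/G FRET substrate, 2 h RT, fluorescence intensity.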

Molecules are shown by their SMILES. A number with no mark means an inactive call. Records with an inconclusive call do not appear. Calls of active or inactive are those of the source. Unless noted, calls follow the shape of the full dose curve.

Sequence of Beta-2 adrenergic receptor (Homo sapiens) (P07550 whole entry, looked up): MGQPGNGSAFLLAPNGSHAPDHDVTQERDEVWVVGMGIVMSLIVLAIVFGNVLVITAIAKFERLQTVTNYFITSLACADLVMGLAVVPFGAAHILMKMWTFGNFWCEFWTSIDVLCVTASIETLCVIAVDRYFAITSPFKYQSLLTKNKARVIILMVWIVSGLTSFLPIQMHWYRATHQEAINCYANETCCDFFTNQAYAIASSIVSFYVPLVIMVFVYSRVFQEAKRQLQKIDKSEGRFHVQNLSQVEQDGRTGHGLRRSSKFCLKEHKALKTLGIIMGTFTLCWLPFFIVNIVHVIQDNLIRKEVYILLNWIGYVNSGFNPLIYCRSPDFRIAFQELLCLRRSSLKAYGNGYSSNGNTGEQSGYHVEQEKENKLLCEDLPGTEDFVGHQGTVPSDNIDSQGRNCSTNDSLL
Sequence of KiSS-1 receptor (Homo sapiens) (Q969F8 whole entry, looked up): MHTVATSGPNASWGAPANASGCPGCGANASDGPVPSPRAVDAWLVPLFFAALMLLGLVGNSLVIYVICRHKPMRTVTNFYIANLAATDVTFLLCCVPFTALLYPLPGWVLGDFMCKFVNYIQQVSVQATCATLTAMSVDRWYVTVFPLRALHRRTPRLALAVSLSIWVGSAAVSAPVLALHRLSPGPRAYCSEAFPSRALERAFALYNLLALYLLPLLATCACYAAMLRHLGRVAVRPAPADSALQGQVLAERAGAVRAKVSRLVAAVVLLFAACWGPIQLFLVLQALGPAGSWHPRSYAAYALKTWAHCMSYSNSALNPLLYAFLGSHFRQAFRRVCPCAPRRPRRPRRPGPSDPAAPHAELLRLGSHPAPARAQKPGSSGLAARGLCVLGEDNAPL
Sequence of 5-hydroxytryptamine receptor 2A (Homo sapiens) (P28223 whole entry, looked up): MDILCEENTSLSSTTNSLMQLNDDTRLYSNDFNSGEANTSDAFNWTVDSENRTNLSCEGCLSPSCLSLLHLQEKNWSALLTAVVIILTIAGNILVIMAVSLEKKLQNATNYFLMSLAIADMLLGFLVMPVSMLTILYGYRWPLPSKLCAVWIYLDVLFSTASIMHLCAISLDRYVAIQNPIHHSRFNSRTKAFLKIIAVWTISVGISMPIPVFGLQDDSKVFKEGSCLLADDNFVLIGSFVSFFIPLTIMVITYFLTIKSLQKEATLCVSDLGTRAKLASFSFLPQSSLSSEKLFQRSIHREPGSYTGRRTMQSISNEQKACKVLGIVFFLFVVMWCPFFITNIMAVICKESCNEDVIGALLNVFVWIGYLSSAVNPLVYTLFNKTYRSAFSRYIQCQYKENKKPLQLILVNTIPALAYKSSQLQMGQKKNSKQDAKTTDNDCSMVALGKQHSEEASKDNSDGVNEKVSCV
Sequence of Muscarinic acetylcholine receptor M1 (Homo sapiens) (P11229 whole entry, looked up): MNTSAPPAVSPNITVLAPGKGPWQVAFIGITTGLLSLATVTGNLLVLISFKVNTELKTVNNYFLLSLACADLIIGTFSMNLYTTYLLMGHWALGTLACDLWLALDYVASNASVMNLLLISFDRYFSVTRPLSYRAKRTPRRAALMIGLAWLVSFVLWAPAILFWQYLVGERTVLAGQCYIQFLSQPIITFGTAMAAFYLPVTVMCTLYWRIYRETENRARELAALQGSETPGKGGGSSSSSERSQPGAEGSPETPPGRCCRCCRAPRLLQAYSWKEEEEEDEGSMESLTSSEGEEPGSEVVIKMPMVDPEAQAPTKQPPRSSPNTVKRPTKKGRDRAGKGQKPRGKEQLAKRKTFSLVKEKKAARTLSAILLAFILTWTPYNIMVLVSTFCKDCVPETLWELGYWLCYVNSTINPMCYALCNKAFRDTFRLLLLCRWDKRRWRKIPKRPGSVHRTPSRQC
Sequence of Gonadotropin-releasing hormone receptor (Homo sapiens) (P30968 whole entry, looked up): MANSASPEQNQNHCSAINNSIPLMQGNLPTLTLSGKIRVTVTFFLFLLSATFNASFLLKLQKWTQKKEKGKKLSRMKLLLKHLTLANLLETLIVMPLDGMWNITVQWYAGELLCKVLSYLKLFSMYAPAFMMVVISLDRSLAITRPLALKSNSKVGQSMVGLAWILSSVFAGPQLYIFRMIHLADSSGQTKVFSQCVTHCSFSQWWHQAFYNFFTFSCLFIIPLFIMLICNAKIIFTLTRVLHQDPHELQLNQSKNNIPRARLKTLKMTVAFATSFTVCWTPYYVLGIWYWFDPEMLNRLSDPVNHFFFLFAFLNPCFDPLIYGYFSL
Sequence of D(2) dopamine receptor (Homo sapiens) (P14416 whole entry, looked up): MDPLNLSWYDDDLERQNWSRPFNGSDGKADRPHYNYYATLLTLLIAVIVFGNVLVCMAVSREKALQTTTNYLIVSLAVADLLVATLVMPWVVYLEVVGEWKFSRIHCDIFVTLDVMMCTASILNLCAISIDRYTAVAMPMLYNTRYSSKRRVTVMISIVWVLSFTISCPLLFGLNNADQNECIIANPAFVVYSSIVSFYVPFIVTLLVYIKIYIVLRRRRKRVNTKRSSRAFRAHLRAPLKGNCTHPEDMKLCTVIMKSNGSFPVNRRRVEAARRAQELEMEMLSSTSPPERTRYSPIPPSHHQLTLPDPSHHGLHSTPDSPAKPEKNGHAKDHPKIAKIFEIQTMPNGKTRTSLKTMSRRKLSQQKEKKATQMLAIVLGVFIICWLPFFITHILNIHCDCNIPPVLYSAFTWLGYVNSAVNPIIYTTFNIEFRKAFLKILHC

Turning to `CCC1(c2cnc[nH]2)Cc2ccccc2C1`, the Potency result in [1], in experiment [2], in experiment [3], in [4], in experiment [5] and in experiment [6] was “inactive” in each case. The Potency result in [7], in [8], in experiment [9], in experiment [10], in experiment [11] and in [12] was “inactive” throughout. Moreover, in experiment [13], the Potency entry is “inactive”.

On to `O=[N+]([O-])c1ccc(O)cc1C(F)(F)F`, for which the results for the Potency in experiment [1] and in experiment [2] were 30.6 µM (active) and 68.6 µM (active), respectively. In addition, the Potency entry in [3], in [4], in [14], in experiment [15], in [16] and in experiment [6] was “inactive” throughout. In addition, the Potency entry in experiment [7], in [8], in experiment [9], in experiment [17], in experiment [11] and in experiment [12] was “inactive” each time. For the same molecule, the Potency entry in experiment [13] was “inactive”.

With `CNC(=S)NN`, the Potency is 12.2 µM (active) in [1] and 6.11 µM (active) in experiment [2]. Moreover, the Potency entry in experiment [3], in [4], in [14], in [16], in experiment [6] and in experiment [7] was “inactive” throughout. Besides, the Potency entry in [8], in [10], in experiment [11], in experiment [18], in experiment [12] and in experiment [13] was “inactive” each time.

Turning to `CN(c1nccc(=O)[nH]1)C1CCN(c2nc3ccccc3n2Cc2ccc(F)cc2)CC1`, the Potency result in experiment [1], in experiment [2], in [3], in [4], in [5] and in experiment [6] was “inactive” each time. Moreover, the Potency entry in [8], in experiment [9], in experiment [11], in experiment [18], in experiment [12] and in experiment [13] was “inactive” in each case.

With `CC(C)NCC(O)COc1cccc2[nH]ccc12` (centres undefined), the Potency entry in experiment [1], in experiment [2], in [3], in experiment [4], in [5] and in experiment [19] was “inactive” in each case. For the same molecule, the Potency result in experiment [10], in experiment [17], in experiment [11] and in experiment [13] was “inactive” in each case.

For `O=C1NC(=O)c2cccc3cccc1c23`, the Potency entry in experiment [1], in [2], in [3], in experiment [4], in experiment [5] and in experiment [6] was “inactive” throughout. The Potency result in experiment [7], in experiment [8], in [17], in experiment [11], in [18] and in experiment [12] was “inactive” throughout. The Potency result in experiment [13] is “inactive”.

As for `Clc1nc2ccccc2nc1Cl`, the Potency result in [1], in experiment [3], in [4], in [5], in [16] and in experiment [6] was “inactive” each time. The Potency entry in experiment [7], in experiment [8], in experiment [9], in experiment [10], in experiment [17] and in experiment [11] was “inactive” in each case. Besides, in experiment [12], the Potency result was “inactive”. For the same molecule, the Potency in [2] was 55.1 µM (active).

For the molecule `O=C(Nc1ccc(Cl)c(Cl)c1)c1cc(Cl)cc(Cl)c1O`, the Potency in [1] was 3.44 µM (active); in [2], 27.3 µM (active); in experiment [15], 40.8 µM (active); in [16], 4.08 µM (active); in experiment [11], 24.3 µM (active). For the same molecule, the Potency entry in experiment [3], in [4], in experiment [14], in [12] and in experiment [13] was “inactive” in each case.

Take `CC(=O)OC(OC(C)=O)c1ccc([N+](=O)[O-])o1`: the Potency in experiment [1] was 62.2 µM (active); in experiment [2], 24.8 µM (active). Besides, the Potency result in experiment [3], in [4], in [14], in [7], in [8] and in [9] was “inactive” in each case. Also, the Potency entry in [12] is “inactive”.

For the molecule `OCc1c[nH]c2ccccc12`, the Potency result in experiment [1], in experiment [3], in experiment [4], in [5], in experiment [6] and in experiment [8] was “inactive” in each case. Also, in experiment [13], the Potency entry was “inactive”. In addition, the Potency in experiment [2] is 61.1 µM (active); in [9], 0.0031 µM (active).

These data come from PubChem BioAssay (Tox21).
